Measurements: PubChem BioAssay (Tox21)
Inconclusive results are not listed. Active and inactive are the calls of the source. Unless noted, calls follow the shape of the dose curve; as a rule, active = well fitted curve in the direction sought with a large enough effect in the repeat runs; inconclusive = weak or mixed curves; inactive = no such curve, though single readings can be large; an effect the other way counts as inactive or inconclusive.

Experiments:
[1] = qHTS assay for small molecule agonists of the p53 signaling pathway (AID 651631; calls by dose curve; also: nearly all actives have a fitted effect of over 15% in size)
Outline: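 HCT-116 cells carrying a stable p53 response element–beta-lactamase reporter were plated, rested 5 h at 37 °C, then exposed to compound in DMSO for 16 h at 37 °C; reporter activity was read as FRET substrate fluorescence after 2 h at room temperature.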

[2] = qHTS assay for small molecules that induce genotoxicity in human embryonic kidney cells expressing luciferase-tagged ATAD5 (AID 651632); also: nearly all actives have a fitted effect of over 15% in size
Outline: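 Cells were seeded at 2,000 per well, dosed with compound, and incubated 16 hr at 37C in 5% CO2. Luciferase activity was then quantified after a 30 min room-temperature incubation with Amplite.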

[3] = qHTS assay for small molecules that induce genotoxicity in human embryonic kidney cells expressing luciferase-tagged ATAD5 - cell viability (AID 651634; calls by dose curve; also: nearly all actives have a fitted effect of over 25% in size)
Outline: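 Cells (HEK293T, luciferase-tagged ATAD5) are seeded at 2,000 per well, dosed with compound or DMSO vehicle, and incubated 15.5 hr at 37C and 5% CO2. CellTiter-Fluor is added for 30 min before fluorescence is measured.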

[4] = qHTS assay for small molecule disruptors of the mitochondrial membrane potential - cell viability (AID 720634; calls by dose curve;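 also: human HepG2 liver cancer cells; series mostly up to about 83 µM; nearly all actives have a fitted effect of over 20% in size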)
Outline: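 Cytotoxicity was measured by ATP quantitation in HepG2 wells that had first been treated with compound for 1 hr and stained with m-MPI dye; CellTiter-Glo incubation was 30 min at room temperature.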

[5] = qHTS assay for small molecule disruptors of the mitochondrial membrane potential (AID 720635); also: potency is read from the fitted curve at half-maximal effect
Outline: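 HepG2 cells exposed to compound 1 hr at 37C, then Mito-MPS dye 30 min. Ratio read of aggregate (540/590 nm) versus monomer (490/535 nm) fluorescence.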

[6] = qHTS assay to test for compound auto fluorescence at 590 nm (red) in HepG2 cells (AID 720674)
Outline: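 Fluorescence at 590 nm emission following 540 nm excitation was recorded from HepG2 wells one hour after compound transfer, with DMSO-only wells as vehicle and Rose Bengal sodium equivalency as the scale.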

[7] = qHTS assay to test for compound auto fluorescence at 535 nm (green) in HepG2 cells (AID 720675)
[8] = qHTS assay to test for compound auto fluorescence at 460 nm (blue) in HEK293 cells (AID 720678)
Outline: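 Intrinsic compound fluorescence is recorded in live HEK293 cultures after overnight incubation at 37C, 5% CO2, using excitation 405 nm and emission 460 nm. Values are referenced to triamterene.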

[9] = qHTS assay to test for compound auto fluorescence at 590 nm (red) in HEK293 cells (AID 720679)
Outline: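 Red autofluorescence, HEK293 cells: 2,000 cells/well; attach 4-5 hr 37C; add 23 nL cpd or DMSO; incubate o/n 37C 5% CO2; read Ex540/Em590; Rose Bengal sodium reference.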

[10] = qHTS assay to test for compound auto fluorescence at 460 nm (blue) in HEK293 cell free culture (AID 720681)
Outline: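 Compounds were added to cell-free DMEM with 10% FBS and fluorescence read directly. The blue channel used 405 nm excitation and 460 nm emission, with triamterene as the reference fluorophore.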

[11] = qHTS assay to test for compound auto fluorescence at 535 nm (green) in HEK293 cell free culture (AID 720682)
Outline: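 Read-out: 485/535 nm fluorescence intensity, calibrated against fluorescein. Medium only (DMEM + 10% FBS, no cells); test compound or DMSO vehicle added by pintool before plate reading.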

[12] = qHTS assay to test for compound auto fluorescence at 590 nm (red) in HEK293 cell free culture (AID 720683)
Outline: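 Cell-free wells of DMEM with 10% FBS received compound, and intrinsic fluorescence was read at excitation/emission 540/590 nm. Values expressed as equivalence to Rose Bengal sodium.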

[13] = qHTS assay to test for compound auto fluorescence at 590 nm (red) in HepG2 cell free culture (AID 720684)
Outline: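 Rose Bengal sodium served as the reference for red signal. Test compounds were dispensed into serum-containing MEM (10% FBS) without cells, and plates were read at 540/590 nm.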

[14] = qHTS assay to test for compound auto fluorescence at 460 nm (blue) in HepG2 cell free culture (AID 720685)
Outline: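 Cell-free plates of MEM plus 10% FBS received 23 nL compound or DMSO vehicle; blue-channel (405/460 nm) intensity scored against triamterene as reference fluorophore.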

[15] = qHTS assay to test for compound auto fluorescence at 535 nm (green) in HepG2 cell free culture (AID 720686)
[16] = qHTS assay to test for compound auto fluorescence at 460 nm (blue) in HepG2 cells (AID 720687)
Outline: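 HepG2 cells in MEM with 10% FBS, attached overnight at 37 C, were exposed to compound or DMSO for 1 hr at 37 C, 5% CO2. Blue fluorescence was read at 405/460 nm, with triamterene as reference fluorophore.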

[17] = target: Glucocorticoid receptor (Homo sapiens) (UniProt P04150); assay: qHTS assay to identify small molecule agonists of the glucocorticoid receptor (GR) signaling pathway (AID 720691; active = well fitted activation curve with a large enough effect in the signal ratio in the repeat runs, not every such curve was filed as active; the % refers to the signal ratio)
Chain of Glucocorticoid receptor (Homo sapiens) (P04150 whole entry, looked up): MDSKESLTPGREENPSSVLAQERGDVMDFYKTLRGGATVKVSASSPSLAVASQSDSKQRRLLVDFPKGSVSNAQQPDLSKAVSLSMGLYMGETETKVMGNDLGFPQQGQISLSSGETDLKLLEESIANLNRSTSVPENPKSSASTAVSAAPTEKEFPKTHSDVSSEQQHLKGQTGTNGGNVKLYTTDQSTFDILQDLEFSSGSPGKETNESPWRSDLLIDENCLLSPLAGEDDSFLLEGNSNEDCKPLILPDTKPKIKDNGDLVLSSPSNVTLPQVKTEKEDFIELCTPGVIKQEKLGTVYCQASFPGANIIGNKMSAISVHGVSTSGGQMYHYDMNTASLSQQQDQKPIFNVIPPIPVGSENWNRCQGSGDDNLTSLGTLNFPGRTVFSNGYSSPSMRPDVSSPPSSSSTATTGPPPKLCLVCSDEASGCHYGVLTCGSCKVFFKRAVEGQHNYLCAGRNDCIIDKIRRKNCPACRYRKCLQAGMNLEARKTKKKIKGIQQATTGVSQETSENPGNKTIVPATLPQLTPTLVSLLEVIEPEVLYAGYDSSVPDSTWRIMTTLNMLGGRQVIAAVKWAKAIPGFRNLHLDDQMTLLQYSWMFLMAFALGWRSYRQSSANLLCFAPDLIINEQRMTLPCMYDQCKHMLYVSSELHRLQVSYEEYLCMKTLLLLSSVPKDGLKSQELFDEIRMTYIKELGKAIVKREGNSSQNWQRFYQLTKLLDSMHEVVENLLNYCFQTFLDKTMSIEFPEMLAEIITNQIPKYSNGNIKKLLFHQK
Outline: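 Steps: seed GR-bla HeLa cells, incubate 4 h at 37 C/5% CO2; pin-transfer DMSO-dissolved compounds; incubate 18 h at 37 C; add LiveBLAzer B/G FRET substrate; after 2 h at room temperature, measure fluorescence.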

[18] = target: Glucocorticoid receptor (Homo sapiens) (UniProt P04150); assay: qHTS assay to identify small molecule antagonists of the glucocorticoid receptor (GR) signaling pathway (AID 720692; active = well fitted inhibition curve with a large enough effect in the signal ratio in the repeat runs, not every such curve was filed as active; the % refers to the signal ratio)
Outline: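 Antagonism was scored as loss of dexamethasone-driven (5 nM final) reporter signal in HeLa cells bearing a glucocorticoid response element–beta-lactamase construct, after 18 h compound exposure at 37 C and 2 h FRET substrate loading.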

[19] = qHTS assay to test for compound auto fluorescence at 535 nm (green) in HEK293 cells (AID 720680)
[20] = qHTS assay for small molecule agonists of the p53 signaling pathway - cell viability (AID 651633; calls by dose curve; also: series mostly up to about 83 µM; nearly all actives have a fitted effect of over 30% in size)
Outline: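 p53RE-bla cells were treated with compound for 16 hours at 37 C. Cytotoxicity was then measured as CellTiter-Glo luminescence after 30 min at room temperature.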

Measured: Potency

C=C(C)C(=O)OCCOP(=O)(O)O
not listed: [19] | [20]
inactive: all other assays above

O=C1N(c2ccccc2)c2ccccc2C1(Cc1ccncc1)Cc1ccncc1
not listed: [14] | [20]
inactive: all other assays above

CCOC(=O)C1CC(=O)C(=C(O)C2CC2)C(=O)C1 (stereo not drawn)
not listed: [5] | [20]
inactive: all other assays above

CO[C@@]1(NC(=O)CSCC#N)C(=O)N2C(C(=O)O)=C(CSc3nnnn3C)CS[C@@H]21
not listed: [18] | [20]
inactive: all other assays above

CCCCNCCCC
not listed: [5] | [19] | [20]
inactive: all other assays above

COC(=O)N[C@H](C(=O)N[C@@H](Cc1ccccc1)[C@@H](O)CN(Cc1ccc(-c2ccccn2)cc1)NC(=O)[C@@H](NC(=O)OC)C(C)(C)C)C(C)(C)C
not listed: [4] | [5] | [20]
inactive: all other assays above

COc1cc2c(cc1N)oc1ccccc12
not listed: [4] | [5]
inactive: all other assays above

O=c1[nH]cnc2c1ncn2[C@@H]1O[C@H](CO)[C@@H](O)[C@H]1O
not listed: [2]
inactive: all other assays above

CCCCCCCCOC(=O)CCCCCCCCC(=O)OCCCCCCCC
not listed: [5] | [19]
inactive: all other assays above

CC(C)(C)c1cccc(O)c1
active: [5] 48.6 µM
not listed: [19] | [20]
inactive: all other assays above

CCCCC1CCC(=O)O1 (stereo not drawn)
not listed: [20]
inactive: all other assays above
